# Screens as filed in PubChem BioAssay.
# This is a sample that favours compounds with a hit; in the whole collection about 17% have one here.
# ATXN2 expr inh – reduces ATXN2 reporter expression in HEK-293 cells; HEK-293 ATXN2-luciferase reporter, luminescence, 24 h; Potency, µM (doses to about 57 µM), without a hit: at the top dose activity change, negative = inhibition, hits mostly inhibitors; hit rate 0.72% among 360,000; AID 1745845; also: % is scaled to controls: 0 for no effect and ±100 for the full control effect; nearly all actives have a fitted effect of over 55% in size
#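 ATXN2-luciferase reporter cells (luciferase flanked by upstream and downstream ATXN2 gene portions) were treated 24 h at 37 °C with compounds at up to 57 uM. SteadyGlo luminescence gave expression; GF-AFC fluorescence gave viability.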
# TGFb SMAD3 inh – inhibitors of TGF-b signaling | HepG2 CAGA-GFP TGF-b/SMAD3 reporter, GFP fluorescence, 18 h; TGF-beta stimulated, 500 pg/mL final | Potency, µM (top dose mostly 46.1 µM), without a hit: at the highest dose activity, negative = inhibition, usual class: inhibitors | hit rate 1.2% among 410,000 | AID 588855; also: % is scaled to controls: 0 for no effect and ±100 for the full control effect; nearly all actives have a fitted effect of over 65% in size
#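 TGF-beta reporter screen: HEPG2 CAGA-GFP, 1% FBS, 500 pg/mL TGF-beta final, 18 h; per-cell GFP summed per well; curves fitted and categorized by class.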
# HepG2 viability – counter-screen for TGF-b inhibitors: cytotoxicity in HepG2 cells | Potency, µM (highest dose often 46.1 µM), without a hit: top-dose activity change, negative = cytotoxicity, most hits filed as cytotoxic | HepG2 CAGA-GFP viability, ATP luminescence, 18 h | hit rate 0.76% among 410,000
#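 HepG2 CAGA-GFP cells (1000/well, DMEM with 1% FBS) received compound, then TGF-beta at 500 pg/mL final, and were incubated 18 hours at 37 degrees C. Viability was read by CellTiter-Glo luminescence. Media-only wells were set as complete cell-killing and DMSO as no toxicity.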
# DT40 TDP1 no CPT – qHTS for Inhibitors of human tyrosyl-DNA phosphodiesterase 1 (TDP1): qHTS in cells in absence of CPT; hit rate 15% among 420,000; DT40 Tdp1-/- hTDP1 cells, no CPT, ATP luminescence, 48 h; AID 686978, 2013; Potency, µM (top dose mostly 46.2 µM), without a hit: at the highest dose activity change, negative = growth inhibition, hits mostly inhibitors; also: % is scaled to controls: 0 for no effect and ±100 for the full control effect; nearly all actives have a fitted effect of over 55% in size
#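 Cells were dispensed at 400 per well, compounds added by pin tool, plates incubated ≥48 hr at 37 °C, then CellTiter-Glo added for 30 min at room temperature before luminescence reading. Line: DT40 Tdp1-/- complemented with hTDP1; camptothecin omitted.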
# ATXN viability – cell viability loss in ATXN counter-screen; S2 cells (HEK-293 line with an ATXN2-luciferase reporter) viability, CellTiter-Fluor protease fluorescence, 24 h; Potency, µM (series often up to 56.7 µM), hits mostly cytotoxic; hit rate 0.49% among 400,000; AID 651635; also: nearly all actives have a fitted effect of over 40% in size
# DT40 TDP1 CPT – DT40-hTDP1 cell growth loss with CPT | chicken DT40 Tdp1-/-;hTDP1 cells + 20 nM CPT, ATP luminescence, 48 h | hit rate 12% among 420,000 | AID 686979 | Potency, µM (series often up to 46.2 µM), inactives show at the highest dose activity change, negative = growth inhibition, actives largely listed as inhibitors; also: % is scaled to controls: 0 for no effect and ±100 for the full control effect; nearly all actives have a fitted effect of over 55% in size
#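 Chicken DT40 Tdp1-/- cells stably complemented with human TDP1 were seeded at 400 cells/well in medium containing 20 nM camptothecin, exposed to pin-transferred compounds, and grown at 37 °C for at least 48 hr. Viability was read as ATP luminescence.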
# * hit, by the source's call; i = inactive; ? = inconclusive; . = no result given; [ ] = another dose, or the depositor's remark. Calls follow the shape of the dose curve; as a rule, active = well fitted curve in the direction sought with a large enough effect; inconclusive = small, poorly fitted or top-dose-only effect, or another doubt; inactive = no such curve, though single readings can be large; an effect the other way counts as inactive or inconclusive. Potency is read from the fitted curve at half-maximal effect.
SMILES,ATXN2 expr inh,TGFb SMAD3 inh,HepG2 viability,DT40 TDP1 no CPT,ATXN viability,DT40 TDP1 CPT
Clc1cccc(CNc2ccn3nc(-c4cccc(Cl)c4)cc3n2)c1,15%,?,-64%,?,?,?
NC(COCc1ccccc1)c1csc(Nc2ccc(C(F)(F)F)cn2)n1 (stereo unspecified),?,?,-92%,?,i,?
COc1ccc(C2NC(=O)c3ccccc3N2)c(OC)c1OC (stereo unspecified),.,0%,-10%,?,i,?
C=CCC[C@@H](CCCCC)OC(=O)/C=C/[C@H](O)[C@@H](O)C[C@@H](O)CC=C,-33%,.,.,16µM*,?,?
Cc1ccc(NC(=O)CSc2[nH]c(=O)ncc2C)cc1,.,-6%,-13%,-15%,.,?
S=C(NCC1CCCCC1)Nc1ccc(Oc2ccccc2)cc1,?,?,-13%,?,?,?
COc1ccc(CC(=O)NCc2ccc3c(c2)cc(C)n3C)cc1OC,.,-29%,-26%,15µM*,i,-27%
O=C(Nc1cccc(F)c1)Nc1cccc(Cl)c1,-32%,?,-33%,?,i,?
CCO/C(C)=N/n1c2nc3ccccc3nc2c2c(=O)n(C3CCCC3)c(C)nc21,1%,-5%,-15%,15µM*,?,18µM*
CCc1nnc(NC(=O)CSc2nccn2-c2cc(C)cc(C)c2)s1,-22%,-7%,-13%,16µM*,i,23µM*
CN(c1cccc(NC(=O)c2ccc(N(C)S(=O)(=O)c3ccccc3)cc2)c1)S(C)(=O)=O,.,-25%,-4%,?,?,21µM*
CC(C)N1CCN(C(=O)c2ccc(OC3CCN(CCc4ccccc4)CC3)cc2)CC1,-6%,23%,0%,23µM*,i,?
O=C(Nc1cccc(-c2nc3ccccc3[nH]2)c1)c1ccccn1,-8%,5%,-8%,13µM*,i,18µM*
C[C@@H]1CN([C@H](C)CO)C(=O)c2cc(NC(=O)Nc3ccc(C(F)(F)F)cc3)ccc2O[C@H]1CN(C)Cc1ccc(Cl)c(Cl)c1,?,11µM*,-111%,21µM*,13µM*,?
O=C(c1ccc(Cl)cc1)c1ccc(OCC(O)CN2CCOCC2)cc1 (stereo unspecified),-10%,16%,-34%,16µM*,?,23µM*
Cc1cc(-c2ccccc2)n2ncnc2n1,21%,2%,-11%,3%,i,1%
Cc1ccc(N/C(N)=N/c2nc(CSc3nnc(N)s3)cc(=O)[nH]2)cc1,-18%,-4%,-5%,14%,i,8%
O=c1[nH]c2ccc(Cl)cc2c(-c2ccccc2)c1CN1CCOCC1,-5%,?,-29%,21µM*,i,?
Cc1ccc(C(c2nnnn2C2CCCCC2)N(C)C2CCCCC2)cc1 (stereo unspecified),-20%,-6%,-9%,23µM*,i,23µM*
CC(C)Cn1c(N)c(C(=O)NCC2CCCO2)c2nc3ccccc3nc21 (stereo unspecified),-14%,?,-38%,26µM*,.,?
COC(=O)C1=C(C)NC(=O)/C1=C\c1cc(C)n(-c2ccc(F)cc2)c1C,0%[11.3 µM],1%,12%,-28%,i,-5%
O=c1nc2ccccc2c2n1CC(CN1CCN(c3ccccc3)CC1)N2 (stereo unspecified),.,.,.,-6%,.,7%
COc1ccc(C[C@H]2CN3C(=NC[C@@H]3C(C)C)N2C[C@H](C)NC(=O)c2ccc(C)c(Br)c2)cc1,?,?,-58%,18µM*,18µM*,29µM*
O=c1[nH]c(NCc2ccco2)nnc1Cc1ccccc1Cl,-17%,2%,-18%,4.1µM*,i,6.5µM*
O=C(N/N=C/c1ccccn1)c1ccc(Br)cc1,?,?,-8%,15µM*,?,21µM*
SMILES,ATXN2 expr inh,TGFb SMAD3 inh,HepG2 viability,DT40 TDP1 no CPT,ATXN viability,DT40 TDP1 CPT
COc1ccc(C(=O)NCC2(c3ccc(OC)c(OC)c3)CCCC2)cc1OC,.,-1%,-18%,?,i,?
Nc1c(C(=O)CSc2nnc(Nc3ccc(F)cc3)s2)c(=O)[nH]c(=O)n1C1CC1,.,-24%,-18%,?,.,-23%
Cc1cccc(N2CCN(C(=O)c3ccc4ncsc4c3)CC2)c1C,16%,0%,-37%,5.2µM*,i,2.1µM*
C[C@@H]1COC(=O)[C@@H](CC(=O)OC(C)(C)C)C/C=C\C[C@@H](CC(=O)N[C@@H](CO)Cc2ccccc2)C(=O)N1,-6%,-3%,2%,?,i,?
COc1ccccc1OCC(=O)/C=C1/N(C)c2ccccc2C1(C)C,-19%,-1%,-2%,21µM*,i,16µM*
CN1CCN(S(=O)(=O)c2ccc(NC(=O)COc3ccccc3Cl)cc2)CC1,-6%,9%,2%,-1%,i,-4%
COc1cc(CN2CCCC(C(=O)c3ccc4c5c(cccc35)CC4)C2)cc(OC)c1O (stereo unspecified),?,?,-38%,4.6µM*,i,4.6µM*
COCc1c(C(=O)N2CCC(N3CCCCC3)CC2)cnn1-c1ncc(C)c(-c2cccs2)n1,.,.,.,-7%,.,10%[9.04 µM]
CCCCOc1ncnc2c1[nH]c1ccc(C)cc12,3%,0%,-20%,21µM*,i,?
O=C(NCCc1ccc(Cl)cc1)c1cc(S(=O)(=O)N2CCCCC2)c[nH]1,?,?,-74%,9.2µM*,?,23µM*
Cc1ccc(OCC(=O)N(Cc2ccco2)Cc2ccco2)cc1,.,0%,-15%,16µM*,.,?
